# PubChem BioAssay (NCATS)
# Records with an inconclusive call do not appear. Where a call stands in place of a potency, no number is given. Values without a mark were called inactive. Calls of active or inactive are those of the source. Calls follow the shape of the dose curve; as a rule, active = well fitted inhibition curve with a large enough effect; inconclusive = small, poorly fitted or top-dose-only effect; inactive = no such curve, though single readings can be large or run the other way.
# How the values were obtained:
# [1] = test system: Zika virus NS2B-NS3 protease (unlinked complex); test: Primary screen GU Rhodamine qHTS for Zika virus inhibitors: Unlinked NS2B-NS3 protease assay (AID 1347159); conditions: Recombinant ZIKV NS2B-NS3 protease, Rhodamine110 substrate fluorescence; series mostly up to 107 µM; also: nearly all actives have a fitted effect of over 60% in size; also: potency is read from the fitted curve at half-maximal effect
# In short: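 Unlinked NS2B/NS3, 25 nM; Rhod110 peptide, 1.5 microM; compounds, up to 114 microM. Reaction run 15 min at RT in 10 mM Tris-HCl pH 8.0, 0.01% Tween 20; kinetic fluorescence change fitted with a 4-parameter Hill model.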
# [2] = test system: Zika virus NS2B-NS3 protease (linked construct); test: Primary screen NINDS Rhodamine qHTS for Zika virus inhibitors (AID 1347160); conditions: purified NS2B-NS3 protease, Rhodamine110 substrate fluorescence; series mostly up to 57.1 µM; also: nearly all actives have a fitted effect of over 55% in size
# In short: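 Single-chain NS2B-NS3 protease, 25 nM, pH 8.0; compounds preincubated 15 min. Activity: Rhodamine110 release from 1.5 microM substrate over 15 min, room temperature, data fitted to 4-parameter Hill.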
# [3] = Confirmatory screen NINDS Rhodamine qHTS for Zika virus inhibitors (AID 1347161); conditions: purified enzyme assay, Rhodamine110 substrate fluorescence, 15 min; also: potency is read from the fitted curve at half-maximal effect; nearly all actives have a fitted effect of over 60% in size
# In short: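 Purified NS2B-NS3 protease with the NS2B hydrophilic domain joined by a flexible linker (25 nM) in 10 mM Tris-HCl pH 8.0, 0.01% Tween 20, preincubated 15 min at RT with compound; Rhodamine110 peptide substrate 1.5 µM; fluorescence change over 15 min; 4-parameter Hill fit.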
# [4] = Tertiary RLuc qRT-PCR qHTS assay for Zika virus inhibitors (AID 1347169); conditions: infected Vero cells, reporter luminescence, 48-72 h; series mostly up to 45.9 µM; also: top concentration of the series differs between compounds; nearly all actives have a fitted effect of over 55% in size
# In short: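 Vero cells (1,000/well) infected with recombinant ZIKV-RLuc (Cambodian) at MOI 1-2 after compound addition, 48-72 hrs at 37 degrees C. Live-cell Renilla luciferase substrate added; luminescence read after 1-1.5 hrs.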
smiles,measurement,setting,value
C[C@]12CCC[C@](C)(C(=O)O)C1CCC13C=C(CO)C(CCC12)C3 (some centres undefined),Potency,[1],inactive
same,Potency,[2],inactive
CC1(C)O[C@]23C[C@H]1C[C@H](OC(=O)c1ccoc1)[C@]2(C)[C@@H](OC(=O)c1ccoc1)CCC3(C)O (some centres undefined),Potency,[1],inactive
same,Potency,[2],inactive
COc1cc(/C=C/CO)ccc1O[C@@H]1O[C@H](CO)[C@@H](O)[C@H](O)[C@H]1O,Potency,[1],inactive
same,Potency,[2],inactive
CC/C=C\C[C@H]1C(=O)C=C[C@@H]1CCCCCCCC(=O)O,Potency,[1],35.5 µM (active)
same,Potency,[2],inactive
O=C(NCc1ccc(OC(F)(F)F)cc1)C1c2ccccc2C(=O)N1C1CCOCC1 (centres undefined),Potency,[1],inactive
same,Potency,[2],inactive
CC(C)c1nc(N(C)S(C)(=O)=O)nc(-c2ccc(F)cc2)c1/C=C/[C@@H](O)C[C@@H](O)CC(=O)O,Potency,[1],inactive
same,Potency,[2],inactive
CCCC1=CC2=C(CO1)C(=O)C(C)(OC(=O)c1c(C)cc(OC)cc1O)C(O)C2 (centres undefined),Potency,[1],inactive
same,Potency,[2],inactive
CC(=O)OC[C@@]12[C@H](O)C[C@@H](C)[C@]3(C[C@@H](c4ccoc4)OC3=O)[C@H]1C[C@H](O)C[C@]21CO1,Potency,[1],inactive
same,Potency,[2],inactive
CC1C/C=C/C=C\CCCCC(O)C/C=C/C(=O)O1 (centres undefined),Potency,[1],17.8 µM (active)
same,Potency,[2],inactive
same,Potency,[3],49.4 µM (active)
same,Potency,[4],inactive
COC(=O)C1(Cc2ccc(O)cc2)OC(=O)C(OC)=C1c1ccc(O)cc1 (centres undefined),Potency,[1],inactive
same,Potency,[2],inactive
CC1(C)CC2C3=CCC4C5(C)CCC(OC6OC(CO)C(O)C(OC7OC(CO)C(O)C(OC8OC(CO)C(O)C(OC9OC(COC%10OC(CO)C(O)C(O)C%10O)C(O)C(O)C9O)C8O)C7O)C6O)C(C)(C)C5CCC4(C)C3(C)CCC2(C(=O)O)CC1O (centres undefined),"activity change, negative = inhibition",[1],-21.5% [at 19.1 µM]
same,Potency,[3],7.42 µM (active)
